# From PubChem
# AmpC inh detg – AmpC beta-lactamase inhibition with detergent present. Potency, µM (top dose mostly 114 µM), actives largely listed as inhibitors. AmpC hydrolysis of nitrocefin, absorbance 480 nm, 0.01% Triton. AID 485294. 370,000 tested, 0.041% active; also: nearly all actives have a fitted effect of over 25% in size
# Target sequence (P00811 whole entry, looked up): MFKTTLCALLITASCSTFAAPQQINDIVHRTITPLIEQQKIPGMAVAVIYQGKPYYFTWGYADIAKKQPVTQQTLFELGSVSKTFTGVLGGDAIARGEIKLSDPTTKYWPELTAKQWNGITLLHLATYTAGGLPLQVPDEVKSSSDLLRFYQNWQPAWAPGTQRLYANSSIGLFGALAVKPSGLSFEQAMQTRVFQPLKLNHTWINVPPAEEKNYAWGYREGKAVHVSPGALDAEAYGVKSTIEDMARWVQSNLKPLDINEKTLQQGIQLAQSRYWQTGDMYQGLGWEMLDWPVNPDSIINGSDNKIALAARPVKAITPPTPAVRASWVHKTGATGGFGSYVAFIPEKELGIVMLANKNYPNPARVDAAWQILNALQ
#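 20 mM phosphate pH 7.0 + 0.01% (detergent screen) or 0.0001% Triton X-100; 5.3 nM AmpC reagent; cpd preinc 15 min RT; nitrocefin (800 uM stock) to start; A480 q20 s × 4 min; Activity was normalised to no-enzyme and no-compound control wells.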
# RE007 growth inh – less growth of the S. pombe RE007 Vpr strain; S. pombe RE007 Vpr strain, BacTiter-Glo ATP luminescence, 24 h; Potency, µM (series often up to 92.2 µM), actives largely listed as inhibitors; 360,000 tested, 0.21% active; AID 651644; active = well fitted falling curve with a large enough effect; inconclusive = small, poorly fitted or top-dose-only effect; inactive = no such curve, though single readings can be large or run the other way; also: nearly all actives have a fitted effect of over 50% in size
#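 Fission yeast RE007 carrying one integrated HIV-1 vpr copy, seeded at OD 0.01 in PMG+AL medium with 23 nL pinned compound. Grown 24 h at 30 degrees; viability read by BacTiter-Glo luminescence after 5 min.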
# AmpC inh no detg – blocks E. coli AmpC beta-lactamase in detergent-free assay; 330,000 tested, 0.52% active; Potency, µM (doses to about 57.1 µM), usual class: inhibitors; AmpC nitrocefin hydrolysis, absorbance 480 nm, 0.0001% Triton; AID 485341; also: nearly all actives have a fitted effect of over 20% in size
#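 AmpC (5.3 nM in the dispensed reagent) in 20 mM phosphate pH 7.0 with 0.01% (detergent screen) or 0.0001% Triton X-100 was preincubated with compounds for 15 min at room temperature. Nitrocefin was then added from an 800 uM solution, and hydrolysis was followed at 480 nm.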
# Sm TGR block – blocks Schistosoma mansoni thioredoxin glutathione reductase; purified TGR, DTNB reduction, TNB absorbance 405 nm; 360,000 tested, 3% active; Q962Y6; Potency, µM (highest dose often 114 µM), hits mostly inhibitors; also: nearly all actives have a fitted effect of over 60% in size
#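 TGR 20 nM + NADPH 100 uM (dispensed conc.), cpd preinc 15 min RT; start with NADPH (500 uM addition) then DTNB (15 mM addition). Kinetic TNB absorbance, 405 nm filter. Four-parameter Hill fit across titration.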
# Giardia FBPA inh – inhibitors of Giardia lamblia fructose-1,6-bisphosphate aldolase; A8B2U2; purified Giardia FBPA; Potency, µM (top dose mostly 59.6 µM), usual class: inhibitors; 290,000 tested, 0.71% active; AID 2451; also: nearly all actives have a fitted effect of over 55% in size
# Target sequence (A8B2U2 whole entry, looked up): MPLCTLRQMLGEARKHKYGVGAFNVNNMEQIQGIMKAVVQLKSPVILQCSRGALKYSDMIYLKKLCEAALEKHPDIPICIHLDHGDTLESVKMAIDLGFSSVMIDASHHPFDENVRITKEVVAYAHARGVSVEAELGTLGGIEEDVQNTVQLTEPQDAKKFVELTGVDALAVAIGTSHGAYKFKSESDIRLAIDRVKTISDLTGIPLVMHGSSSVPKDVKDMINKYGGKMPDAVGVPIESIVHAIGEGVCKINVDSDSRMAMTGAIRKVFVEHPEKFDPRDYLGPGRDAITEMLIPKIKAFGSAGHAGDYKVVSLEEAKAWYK
#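 40 nM FBPA preincubated 10 min at RT with compound (up to 57.5 uM final), then substrate plus GAPDH/TPI/NAD/arsenate coupling and diaphorase/resazurin added. Fluorescence read after 20 min at RT, 525/598 nm.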
# Numbers stand for hits; 0 = inactive; ? = inconclusive; - = no result given; [ ] = remark or other dose. Most compounds without a hit are left out; they make up all but 3.4% or so of the library. Unless noted, calls follow the shape of the dose curve; as a rule, active = well fitted curve in the direction sought with a large enough effect; inconclusive = small, poorly fitted or top-dose-only effect, or another doubt; inactive = no such curve, though single readings can be large; an effect the other way counts as inactive or inconclusive.
SMILES,AmpC inh detg,RE007 growth inh,AmpC inh no detg,Sm TGR block,Giardia FBPA inh
COc1ccc(S(=O)(=O)N2CC(=O)Nc3ccccc32)cc1F,0,0,0,11µM,0
Cc1cc(-c2n[nH]c(=S)n2/N=C/C=C/c2ccco2)n[nH]1,0,0,0,22µM,?
O=C(Nc1ccc2nc(-c3ccc(Br)o3)[nH]c2c1)c1ccco1,0,0,0,0,0
O=C(C1=C[C@@H]2[C@H]3C(=O)N(c4ccccc4Cl)C(=O)[C@H]3[C@@H](C(=O)c3ccc(Cl)cc3)N2C=C1)c1ccccc1,0,-,0,25.1µM,0
Oc1c(C(Nc2ccccn2)c2ccccc2F)ccc2cccnc12 (stereo not given),0,-,-,2µM,-
S=C(Nc1cccnc1)Nc1cccc2cnccc12,?,0,0,45µM,?
N#CC1=C(N)Oc2cc(O)ccc2C1c1cccs1 (stereo not given),0,0,0,0,0
Cc1ccc(-c2noc(CCCC(=O)NCc3ccco3)n2)cc1,0,-,-,0,-
Cn1c(=O)c(=O)n(C)c2cc(N3CCCC3)c(NS(=O)(=O)c3ccc(Cl)cc3)cc21,0,0,0,50µM,?
Cc1nc2ccc(NC(=O)c3cccs3)cc2s1,0,0,0,0,0
CC[n+]1c(/C=C/C=C/N(C(C)=O)c2ccccc2)sc2ccccc21,0,0,0,40µM,0
COC(=O)CN(C)C1CC(=O)N(c2ccc(Cl)cc2)C1=O (stereo not given),?,16µM,0,6.3µM,0
O=C(NCc1ccccc1)C1Cc2ccccc2CN1C(=O)c1ccco1 (stereo not given),0,0,0,35.5µM,0
COc1ccc(CN2CC[C@H]3C=CCc4cccc(c43)C2)cc1,0,0,0,28µM,-
O=S(=O)(NCC(c1ccco1)S(=O)(=O)c1ccccc1)c1ccccc1 (stereo not given),0,-,-,?,-
Cc1ccc(S(=O)(=O)N(CC(O)Cn2c3ccccc3c3ccccc32)c2cccc(C(N)=O)c2)cc1 (stereo not given),0,-,-,0,-
CCN(CC)C(=O)COc1ccc(Br)cc1Cl,0,0,0,0,0
COc1ccccc1/C=N/NC(=O)CC(=O)NCc1ccccc1,0,0,0,0,17.7µM
O=C(O)c1ccccc1C(=O)Nc1n[nH]c(=S)s1,0,0,0,?,10µM
CCCCCCCNC(=O)C1(CC2CC(c3ccc(Cl)cc3)=NO2)CCNCC1 (stereo not given),0,0,0,40µM,0
Fc1cccc(NC(=S)Nc2cccnc2)c1,0,0,0[2.29 µM],18µM,0
COc1cc(CN2CCN(C(=O)c3cccc4ccccc34)CC2)cc(OC)c1O,0,0,0,6.31µM,?
O=S1(=O)CC(N2CCN(Cc3ccccc3F)CC2)CN1Cc1cn(Cc2ccc(C(F)(F)F)cc2)nn1 (stereo not given),-,0,-,-,-
Cc1ccc(C(C(=O)NCc2ccco2)N(C(=O)Cn2nnc3ccccc32)c2ccccc2)o1 (stereo not given),?,0,0,50µM,0
COC(=O)c1ccc(CSC(=N)N)o1,0,0,0,0,0
SMILES,AmpC inh detg,RE007 growth inh,AmpC inh no detg,Sm TGR block,Giardia FBPA inh
Cc1ccc(S(=O)(=O)N(C)C)cc1NC(=S)Nc1cccc2ccccc12,0,0,0,16µM,0
S=c1[nH]nc(-c2ccc(Cl)cc2)n1/N=C/C=C/c1ccco1,0,0,16µM,40µM,0
Cc1ccc(NC2=C([N+](=O)[O-])CS(=O)(=O)C2)cc1,0,0,0,0,0
CCN(CC)C(NC(=O)c1ccccc1)C(=O)c1ccccc1 (stereo not given),0,0,0,79µM,0
COC(=O)c1c(-c2ccc(Cl)cc2)noc1N1CCN(c2ccccc2OC)CC1,0,-,-,0,-
CCOCCCNC(=O)CS(=O)(=O)Cc1nc(-c2cccc(OC)c2)oc1C,0,0,0,45µM,0
COC(=O)C1=C(C)NC(C)=C(C(=O)OC)C1c1cc2cc(C)ccc2[nH]c1=O,0,0,0,?,0
CCCNC(=O)CS(=O)(=O)Cc1nc(-c2cccc(OC)c2)oc1C,?,0,0,22µM,0
COc1ccc(CCNC(=O)CSCC(=O)Nc2cc(S(C)(=O)=O)ccc2Cl)cc1,-,0,0,-,-
Oc1cccc(NC(=S)Nc2ccccc2)c1,0,0,0,16µM,0
O=C(CSc1nc2ccccc2c(=O)n1Cc1ccco1)NCc1ccco1,0,0,0,39.8µM,0
Cc1ccc(NC(=O)Cn2cnc3c(oc4ccccc43)c2=O)cc1,0,-,-,0,-
Cn1cccc1-c1nc2ccc(NC(=O)c3cccs3)cc2[nH]1,?,0,0,0,0
CC(C)C[C@H](NC(=O)OC(C)(C)C)c1nnc(SCc2ccccc2)o1,0,0,0,0,0
COc1ccc(OC)c(NC(=O)C2CCN(C(=O)c3cccs3)CC2)c1,0,0,0,-,0
COc1cccc(OCCSc2nc3ccccc3c(=O)[nH]2)c1,0,0,0,0,0
CCN1CCN(C(=O)CS(=O)(=O)Cc2nc(-c3ccc(C)cc3)oc2C)CC1,0,0,10µM,0,0
CCOc1ccc2nc(NC(=O)CSc3nc4cccnc4n3C)sc2c1,0,0,0,0,0
CCc1ccc(NC(=S)N(CCCN2CCOCC2)Cc2ccco2)cc1,0,0,0,0,0
COc1ccccc1/C=C/C=N/NC(=O)c1ccc2nc[nH]c2c1,0,-,20µM,0,0
Cc1ccc[n+](CC(=O)Nc2ccc([N+](=O)[O-])cc2)c1,0,0,0,35.5µM,0
CN(C)c1ccc(NC(=O)CSc2nnc(-c3ccco3)c(-c3ccco3)n2)cc1,0,0,0,35.5µM,?
CC[n+]1c(/C=C/N(C)c2ccccc2)sc2ccc(Cl)cc21,0,0,0,0,0
COc1ccc(OCCC(=O)NC2=NCCS2)cc1,0,0,0,0,0
CC(C)[C@H]1C(=O)O[C@H](C(C)C)C(=O)N(C)[C@@H](C(C)C)C(=O)O[C@H](C(C)C)C(=O)N(C)[C@@H](C(C)C)C(=O)O[C@H](C(C)C)C(=O)N1C,0,0,0,0,0
SMILES,AmpC inh detg,RE007 growth inh,AmpC inh no detg,Sm TGR block,Giardia FBPA inh
O=C(CC1SC(=O)N(c2ccccc2)C1=O)Nc1cccc2ccccc12 (stereo not given),0,0,18µM,?,0
COc1ccc(NC(=O)C(=S)NC2CCCCC2)cc1,0,0,0,0,0
Cc1ccnc(NC(c2ccccc2F)c2ccc3cccnc3c2O)c1 (stereo not given),0,-,-,2.2µM,-
CC(C)Cn1c(N)c(C(=O)COC(=O)c2cc(-c3ccco3)nc3ccccc23)c(=O)n(C)c1=O,0,0,0,6.31µM,0
N#C/C(=C\c1ccc(N2CCOCC2)o1)C(=O)Nc1ccc(O)cc1,0,0,0,-,0
COc1ccc(N2CCN(c3nc(C)c(C)c(=O)[nH]3)CC2)cc1,0,0,0,0,0
CCN(C(=O)COC(=O)c1cc(-c2ccc(C)o2)nc2ccccc12)C1CCS(=O)(=O)C1 (stereo not given),0,0,0,25.1µM,0
Cc1ccc(-c2cc(C(=O)N3CCN(c4ccc(F)cc4)CC3)c3ccccc3n2)o1,0,0,0,45µM,0
Nc1ccc(Br)c[n+]1Cc1cccc2cccnc12,0,0,0,0,0
